# Assay outcomes from PubChem BioAssay.
# Sampled rows, rich in hits. Any-hit rate of the full collection: about 17%.
# TDP1 cell CPT – qHTS for Inhibitors of human tyrosyl-DNA phosphodiesterase 1 (TDP1): qHTS in cells in presence of CPT | actives 12% (n = 420,000) | chicken DT40 Tdp1-/-;hTDP1 cells + 20 nM CPT, ATP luminescence, 48 h | Potency, µM (highest dose often 46.2 µM), without a hit: top-dose activity change, negative = growth inhibition, usual class: inhibitors; note: % is set by controls: 0 for no effect and ±100 for the full control effect; nearly all actives have a fitted effect of over 55% in size
#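 Chicken DT40 Tdp1-/- cells complemented with human TDP1, 400 cells/well, exposed to compounds plus 20 nM camptothecin for at least 48 h at 37 C; viability read as ATP content by CellTiter-Glo luminescence.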
# DT40 TDP1 no CPT – qHTS for Inhibitors of human tyrosyl-DNA phosphodiesterase 1 (TDP1): qHTS in cells in absence of CPT; Potency, µM (series often up to 46.2 µM), for the others: at the top dose activity change, negative = growth inhibition, hits mostly inhibitors; DT40 Tdp1-/- hTDP1 cells, no CPT, ATP luminescence, 48 h; actives 15% (n = 420,000); note: % is set by controls: 0 for no effect and ±100 for the full control effect; nearly all actives have a fitted effect of over 55% in size
#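 DT40 Tdp1-/-;hTDP1 cells, no CPT (DMSO vehicle only), 400 cells/well; compounds pin-transferred; ≥48 hr, 37 °C; CellTiter-Glo 30 min RT dark, luminescence read.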
# ClpP mod – qHTS Assay for Activators of ClpP; purified B. subtilis ClpP, FRET peptide cleavage, 20 min; actives 1.9% (n = 340,000); Potency, µM (top dose mostly 57.5 µM), without a hit: at the top dose activity change, negative = active; ATP-dependent Clp protease proteolytic subunit (Bacillus subtilis (strain 168)), P80244; active = well fitted falling curve with a large enough effect; inconclusive = small, poorly fitted or top-dose-only effect; inactive = no such curve, though single readings can be large or run the other way; note: the source files actives as falling curves though it sought activators and does not explain the sign; nearly all actives have a fitted effect of over 65% in size
#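 FRET quenching reversal measured ClpP activation: 10 microg/mL B. subtilis ClpP at pH 8 with the FRET-FV decapeptide, read at 430 nm after 320 nm excitation. The 20-min minus 0-min signal was scaled between DMSO/no-enzyme wells and ADEP (5.8 microM final).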
# TDP1 block – qHTS Assay for Inhibitors of Tyrosyl-DNA Phosphodiesterase (TDP1) | Tyrosyl-DNA phosphodiesterase 1 (Homo sapiens), Q9NUW8 | recombinant TDP1, AlphaScreen DNA substrate cleavage | Potency, µM (doses to about 130 µM), for inactives: at the top dose activity change, negative = inhibition, most hits filed as inhibitors | actives 0.28% (n = 350,000) | AID 485290, 2010; note: % is set by controls: 0 for no effect and ±100 for the full control effect; nearly all actives have a fitted effect of over 40% in size
# Target sequence (Q9NUW8 whole entry, looked up): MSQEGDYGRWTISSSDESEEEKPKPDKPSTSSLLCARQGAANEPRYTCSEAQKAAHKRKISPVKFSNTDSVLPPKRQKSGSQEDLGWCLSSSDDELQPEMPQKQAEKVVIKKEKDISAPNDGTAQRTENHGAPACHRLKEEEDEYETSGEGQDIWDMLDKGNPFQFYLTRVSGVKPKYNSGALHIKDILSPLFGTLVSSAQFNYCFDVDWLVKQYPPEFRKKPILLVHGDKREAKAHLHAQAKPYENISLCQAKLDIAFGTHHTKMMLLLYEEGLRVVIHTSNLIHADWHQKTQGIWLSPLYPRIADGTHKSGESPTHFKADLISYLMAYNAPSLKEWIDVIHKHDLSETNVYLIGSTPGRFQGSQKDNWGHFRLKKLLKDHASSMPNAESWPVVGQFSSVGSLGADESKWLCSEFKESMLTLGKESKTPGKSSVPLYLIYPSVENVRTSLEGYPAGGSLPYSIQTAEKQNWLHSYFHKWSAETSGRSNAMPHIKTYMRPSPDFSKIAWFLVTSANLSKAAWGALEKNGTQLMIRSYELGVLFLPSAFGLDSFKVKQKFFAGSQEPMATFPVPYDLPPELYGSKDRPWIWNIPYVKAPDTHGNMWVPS
#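 E. coli-derived human Tdp1, 1 nM final. Cpd preinc 15 min RT; substrate 15 nM final, 5 min RT; AS bead mix 10 ug/ml final, 10 min RT. Signal loss = tyrosine-FITC cleavage. No-enzyme wells = max signal.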
# An asterisk follows results filed as active; ? = inconclusive; . = no result shown; ! = a repeat was not active; [ ] = remark or other dose. Unless noted, calls come from the whole dose curve; as a rule, active = well fitted curve in the direction sought with a large enough effect; inconclusive = small, poorly fitted or top-dose-only effect, or another doubt; inactive = no such curve, though single readings can be large; an effect the other way counts as inactive or inconclusive. Potency is the fitted concentration of half-maximal effect.
SMILES,TDP1 cell CPT,DT40 TDP1 no CPT,ClpP mod,TDP1 block
COC(=O)[C@]1(CC(C)C)N[C@H](c2ccc(-c3ccc(C(C)=O)cc3)cc2)[C@@H]2C(=O)N(C)C(=O)[C@@H]21,-21.7%,?,0.3%,0.6%
CCC1C(=O)CC(c2ccccc2)NC1c1ccccc1 (stereo unspecified),-1.0%,-35.2%,.,0.0%
Cc1ccsc1C(=O)Nc1ccc(O)c(-c2nc3ccccc3s2)c1,?,-21.1%,-0.8%,2.7%
O=C1CC(c2nc(-c3ccccc3)no2)CN1c1ccccc1 (stereo unspecified),?,-15.9%,0.9%,7.1%
CC(C)(C)Cc1c(-c2ccc(Br)cc2)nc2ccc(Cl)cn12,20.6µM*,?,-2.0%,.
Cc1cccc(N2CCN(C(=O)N3CCOCC3)CC2)c1C,?,20.6µM*,.,-2.8%
CCc1nc(C)ccc1OCC(=O)N1CCc2c([nH]c3ccccc23)C1c1ccccn1 (stereo unspecified),20.6µM*,23.1µM*,0.0%,2.8%
COc1ccc(C(=O)Nc2ccc3oc(-c4cccc(Cl)c4)cc(=O)c3c2O)cc1,-28.1%,?,0.4%,.
CCOC(=O)c1ccc2[nH]c3c(c2c1)CCCC3C(=O)OCC (stereo unspecified),-16.5%,-26.1%,?,1.9%
COc1cc(NC(=O)c2noc3c2CC(C(C)(C)C)CC3)cc(OC)c1OC (stereo unspecified),20.6µM*,16.4µM*,0.9%,6.4%
Cc1ccc(C(=O)Nc2cccc(C(=O)NC3CCCCC3)c2)cc1,23.1µM*,?,1.1%,.
N=c1c(C(=O)NCC2CCCO2)cc2c(=O)n3ccccc3nc2n1Cc1ccc(Cl)cc1 (stereo unspecified),10.3µM*,16.4µM*,4.6%,1.4%
CCCCNC(=O)c1sc(=S)n2c1[nH]c(=O)c1ccccc12,-25.3%,?,1.8%,1.0%
O=C(/C=C/c1ccco1)Nc1ccccn1,3.26µM*,3.26µM*,1.4%,-4.2%
CC(C)COC(=O)N(C)C[C@H]1OCc2cn(nn2)CCCC(=O)N([C@H](C)CO)C[C@@H]1C,4.1%,-6.3%,0.3%,.
CCOc1cccc(CN(CC)CC2CCCN(CCc3cccc(OC)c3)C2)c1O (stereo unspecified),?,16.4µM*,1.1%,.
CCc1nc2c(OCc3ccc(C(=O)OC)cc3)cccn2c1N(C)C(=O)c1ccc(OC)cc1,?,?,-4.2%,.
CC(=O)c1c(C)[nH]c(C(=O)COc2cc(C)cc(C)c2)c1C,?,16.4µM*,-1.7%,5.4%
CN(Cc1ncc[nH]1)Cc1cn(-c2ccccc2)nc1-c1ccc2c(c1)OCO2,?,-24.2%,3.2%,.
O=C(N/N=C/c1ccsc1)c1cc(-c2cccs2)nc2ccccc12,10.3µM*,8.2µM*,-9.4%,-1.9%
Cc1ccc(NC(=O)/C=C/c2ccco2)nc1,0.013µM*,0.0058µM*,-6.7%,.
CCC[C@@H]1CC(C(=O)NC(C2O[C@H](SC)C(OP(=O)(O)O)[C@H](O)[C@H]2O)[C@H](C)Cl)N(C)C1 (stereo partly specified),.,.,.,8.9%
CCCCCC(=O)Nc1ccc2oc(-c3cccnc3)nc2c1,-9.3%,?,15.8µM*,0.0%
CC(C)N(Cc1nc(-c2ccc(Cl)cc2)no1)C(=O)/C=C/c1ccccc1,?,?,-3.0%,8.1%
NCCCC[C@@H](C(=O)NCCCCCCCCCCC(=O)N1CCNCC1)n1cc(CCO)nn1,6.9%,-14.2%,0.9%,-0.8%
SMILES,TDP1 cell CPT,DT40 TDP1 no CPT,ClpP mod,TDP1 block
Cc1cc(OCc2nc(N)nc(N)c2-c2ccc(Cl)c(Cl)c2)ccc1[N+](=O)[O-],0.581µM*,0.13µM*,-9.2%,.
CCc1ccc2occ(CC(=O)Nc3ccccc3C(F)(F)F)c2c1,-14.1%,-20.8%,-0.3%,3.7%
COc1cc(NC(N)=S)c(OC)cc1Cl,-3.0%,-24.6%,.,1.4%
N#C/C(=C/c1ccncc1)c1nc2ccccc2s1,-4.4%,-20.6%,-2.6%,2.5%
CC(C)N1C(=O)C(Cc2nc3ccccc3c(=O)n2-c2ccccc2)c2ccccc21 (stereo unspecified),?,-20.8%,-2.4%,7.6%
Cc1cccc(N2CCN(C3=NC(=O)C(Cc4ccccc4)S3)CC2)c1 (stereo unspecified),?,14.6µM*,1.4%,0.0%
CC(=O)Nc1cc(-c2ccncc2)cn2c(-c3ccccc3)cnc12,18.4µM*,16.4µM*,-9.0%,.
CCCCOc1ccc(C(=O)NCCc2sc(-c3cccc(F)c3)nc2C)cc1,?,?,4.1%,-0.6%
CC1(C(=O)Nc2ccc(Cl)c(Cl)c2)CCN1C(=O)Cc1cccc2ccccc12 (stereo unspecified),?,?,-10.4%,.
COc1ccc(-c2c(-c3cc(OC)c(OC)c(OC)c3)noc2C)cn1,0.581µM*,0.581µM*,-0.6%,.
CC[n+]1c(-c2ccccc2)csc1Nc1c(C)n(C)n(-c2ccccc2)c1=O,?,-38.9%,1.1%,0.0%
CCN(CC)CCNC(=O)c1c(C)oc2ncnc(N3CCOCC3)c12,4.8%,-5.3%,0.1%,2.1%
Cn1nc(C(=O)N2CCN(S(=O)(=O)c3ccc(Cl)cc3)CC2)c2ccccc2c1=O,?,23.1µM*,0.6%,3.1%
COc1cc(/C=C/C(=O)OCC(=O)c2ccc3c(c2)NC(=O)CO3)ccc1OC(F)F,?,-16.4%,.,-4.0%
NNCCc1ccccc1,?,13µM*!,-5.9%,-5.2%[56.1 µM]
O=C(COc1ccc(Cl)cc1)Nc1ccc2[nH]ncc2c1,?,20.6µM*,0.9%,.
O=C(NC(=S)Nc1ccc(N2CCOCC2)cc1)c1cncc(Br)c1,-4.4%,-5.7%,0.9%,5.6%
CNc1cncc(-c2ccc(CN(C)C)cc2)n1,13.6%,6.5%,4.7%,.
CCCCc1ccc(N/C(N)=N/c2nc(C)cc(C)n2)cc1,?,5.17µM*,.,-2.7%
CCN(CC)c1ccc(C(=O)O)cc1,11.2%,-19.5%,-2.5%,2.8%
O=C(CSc1nc2ccc(Cl)cc2[nH]1)NCCc1ccccc1,?,20.6µM*,-1.9%,5.6%
COc1ccc2sc3cccc(NCCN(C)C)c3c(=O)c2c1,13µM*,10.3µM*,-0.8%,.
COC(=O)CSC1=C(C#N)C(c2ccc(C)o2)CC(=O)N1 (stereo unspecified),14.6µM*,2.91µM*,.,4.8%
